# Screening data (PubChem)
# SENP8 block-1 = SENP8 protease inhibition. Q96LD8. purified SENP8, Z-RLRGG-aminoluciferin cleavage, luminescence. inhibition, % at 10 µM. 1.2% of 330,000 active. AID 2540; in the data active = inhibition above about 50%
# Target sequence (Q96LD8 whole entry, looked up): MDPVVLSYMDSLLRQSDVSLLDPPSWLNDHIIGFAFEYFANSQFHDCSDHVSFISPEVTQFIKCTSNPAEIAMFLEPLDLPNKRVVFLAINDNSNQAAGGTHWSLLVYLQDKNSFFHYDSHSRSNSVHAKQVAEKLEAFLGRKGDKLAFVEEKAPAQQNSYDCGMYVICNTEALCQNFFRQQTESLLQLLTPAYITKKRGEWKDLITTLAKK
# SENP7 inh = inhibitors of human SENP7 protease | recombinant SENP7, Z-RLRGG-aminoluciferin luminescence, 40 min | inhibition, % at 5 µM | AID 434973 | Q9BQF6 | 1.5% of 330,000 active;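 active = inhibition above about 50% at the single test dose, limit read from the data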;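 note: plate controls were DMSO with enzyme for no effect and no enzyme buffer wells for full effect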
# PPC-1+TRAIL kill = kills PPC-1 cancer cells in the presence of TRAIL. PPC-1 cells + TRAIL, ATPLite viability luminescence. cell killing (% activity), % at 4 µM or 5 µM. AID 1443. 0.41% of 220,000 active;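 active = cell killing above 50% in the first pass at 4 µM, then a duplicate retest at 5 µM averaging 50% or more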;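 note: plate controls were cells with TRAIL plus DMSO for no effect and medium-only wells lacking cells for full effect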
# SENP8 block-2 = blocks human SENP8 cleavage of Nedd8 substrate; recombinant SENP8, Nedd8 substrate fluorescence; inhibition, % at 20 µM; 0.64% of 360,000 active; AID 602440; in the data active = inhibition mostly above about 40%, no sharp cut-off; inactive = mostly below about 27%
# SENP6 block = inhibitors of human SENP6 protease. Q9GZR1. Recombinant SENP6 catalytic domain, aminoluciferin luminescence. 1.8% of 330,000 active. AID 2599. inhibition, % at 10 µM;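 active = inhibition above about 50% at the single tested dose, limit read from the data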;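 note: plate controls were DMSO wells with enzyme for no effect and DMSO wells lacking enzyme for full effect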
# TRAIL sens C8 = caspase-8 TRAIL sensitization; NB7+C8 cells + TRAIL, ATPlite viability luminescence; inhibition (viability loss, TRAIL sensitization), % at 10 µM; 1% of 360,000 active;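 active = compounds causing at least 50% loss of cell viability in the single-dose screen, relative to plate controls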
# SENP8 conf = confirmation of human SENP8 protease inhibitors | inhibition, % at 25 µM | shares compounds with SENP8 block-2 | purified SENP8, Nedd8-AMC/pro-Nedd8 cleavage fluorescence, 30 min | 15% of 1,400 active | AID 624319; in the data active = inhibition mostly above about 39%, no sharp cut-off; inactive = mostly below about 34%
# The depositor's hits bear a star; x = not tested or not shown. Rows were chosen to be rich in hits. Some 3% of all compounds tested hit in one or more screens of this group.
SMILES,SENP8 block-1,SENP7 inh,PPC-1+TRAIL kill,SENP8 block-2,SENP6 block,TRAIL sens C8,SENP8 conf
S=C(NCc1ccccc1)NNc1ccccc1,1,6,-7,26,-14,-7,x
CCC1(CC)NC(=O)N(CC(=O)OCC(=O)Nc2ccc(OC(F)(F)F)cc2)C1=O,-11,-7,x,2,-9,-8,x
COc1ccc(OC)c(N=Cc2c(O)c3ccccc3oc2=O)c1,-25,-1,x,-82,-21,-15,x
COc1ccccc1/C=N\Nc1ccccc1[N+](=O)[O-],90*,99*,9,50*,94*,6,6
COc1ccccc1NC(=O)COc1ccc(/C=N/NS(=O)(=O)c2ccc(C)cc2)cc1,-4,-2,2,47*,-23,-6,14
